Screens deposited in PubChem by several laboratories.
CYP2C19 inh = inhibitors of human CYP2C19; P33261; CYP2C19 Supersomes, luciferin-H EGE luminescence, 30 min; inhibition, % at 5 µM; 96,000 tested, 21% active;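 active = CYP2C19 inhibition above a set limit at 5 µM in the primary screen, cut at about 50% in these data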
CYP2C9 activ = activators of human CYP2C9 | P11712 | recombinant CYP2C9, luciferin-H conversion, luminescence; hits give high values; factor 1 = untreated enzyme, 0 = blocked | activation factor at 5 µM | 96,000 tested, 1.4% active;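 active = activation factor of 2 or more for CYP2C9 at a 5 µM dose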
Target sequence (P11712 whole entry, looked up): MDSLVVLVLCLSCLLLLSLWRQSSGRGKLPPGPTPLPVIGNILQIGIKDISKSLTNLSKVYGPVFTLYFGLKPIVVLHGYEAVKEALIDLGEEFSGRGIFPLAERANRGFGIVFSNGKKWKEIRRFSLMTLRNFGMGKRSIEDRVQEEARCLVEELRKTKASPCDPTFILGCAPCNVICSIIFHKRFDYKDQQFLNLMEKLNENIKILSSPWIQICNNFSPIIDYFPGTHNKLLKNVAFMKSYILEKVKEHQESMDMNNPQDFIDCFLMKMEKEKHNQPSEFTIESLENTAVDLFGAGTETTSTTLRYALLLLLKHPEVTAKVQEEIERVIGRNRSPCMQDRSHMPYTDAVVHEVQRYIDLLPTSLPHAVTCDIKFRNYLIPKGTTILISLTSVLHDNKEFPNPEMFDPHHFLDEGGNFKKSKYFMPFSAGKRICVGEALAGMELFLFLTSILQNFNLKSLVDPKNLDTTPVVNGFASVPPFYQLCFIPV
sEH inhibitor = blocks human soluble epoxide hydrolase activity. P34913. recombinant human sEH enzymatic activity assay. inhibition, % at 2 µM. 91,000 tested, 0.34% active. AID 707; in the data active = inhibition above about 80%
CYP2C19 act = activators of human cytochrome P450 2C19. recombinant CYP2C19, luciferin-H EGE luminescence; hits give high values; 0 = fully inhibited enzyme, 1 = untreated enzyme. activation factor at 5 µM. 96,000 tested, under 10 active;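 active = activation factor of at least 2 at 5 µM in the primary screen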
CYP2C9 inhib = inhibitors of human CYP2C9 | CYP2C9 Supersomes, luciferin-H conversion, luminescence | inhibition, % at 5 µM | 96,000 tested, 20% active | AID 777;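 active = blocking of liver enzyme CYP2C9 beyond about 50% at 5 µM, limit read from the data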
sEH act = activators of human soluble epoxide hydrolase. P34913. purified human sEH enzymatic activity, activator screen. activation, % at 2 µM. 91,000 tested, 0.04% active. AID 717; in the data active = activation above about 37%
Large screens that a line does not name were inactive. Most compounds without a hit are left out; they make up all but 27% or so of the library.

Cc1cccc(NC(=S)NNC(=O)c2sccc2C)c1	CYP2C19 inh 73, CYP2C9 inhib 88
CCN=C(Nc1ccc2c(c1)OCO2)SC1CC(=O)N(c2ccc(OC)cc2)C1=O (stereo unspecified)	none (no result: CYP2C19 inh, CYP2C9 activ, CYP2C19 act, CYP2C9 inhib)
COc1cc2c(cc1NC(=O)Nc1ccc(C)cc1)oc1ccccc12	none
O=C(Cn1nc(C(F)(F)F)c2c1CCCC2)Nc1ccc2c(c1)OCO2	CYP2C19 inh 86.7, CYP2C9 inhib 53.3
C=CCn1cc(C(=O)NCc2cccnc2)c(=O)c2cc(S(=O)(=O)N(CC)CC)ccc21	CYP2C9 inhib 89.4
c1ccc(-n2ncc3c(NCCN4CCCCC4)ncnc32)cc1	none
O=C(NCCNC(=O)C(c1ccccc1)c1ccccc1)c1ccco1	CYP2C19 inh 66, CYP2C9 inhib 51
CCOc1ccc(C(=O)N2CCCCCC2)cc1	none
CN(C)C(=O)COC(=O)/C=C/c1ccccc1[N+](=O)[O-]	CYP2C9 activ 2.1
Nc1nnc(SCc2ccccc2Cl)s1	CYP2C19 inh 67.8
OCC#CCSc1nnc(-c2ccccc2Br)o1	none
FC(F)(F)c1cc(-c2ccccc2)nc(NCC2CCCO2)n1 (stereo unspecified)	none
CCOC(=O)C1=C(C)NC(=O)NC1c1ccccc1OCc1c(F)cccc1Cl (stereo unspecified)	CYP2C9 inhib 70.1
Cc1cnn(C(=S)NCc2ccc(Cl)cc2)c1	none (no result: CYP2C19 inh, CYP2C9 activ, CYP2C19 act, CYP2C9 inhib)
CC(C)Cc1nnc(NC(=O)c2cc(-c3ccccc3)nc3ccccc23)s1	none
Cc1noc(C)c1COC(=O)C1(c2cccc(F)c2)CCCC1	CYP2C9 inhib 55.8 (no result: sEH inhibitor, sEH act)
COC(=O)c1ccc(CSc2nnc3n(Cc4ccccc4OC)c(=O)c4ccccc4n23)o1	CYP2C19 inh 72, CYP2C9 inhib 74 (no result: sEH inhibitor, sEH act)
Cc1ccc(NC(=O)CSc2nc3ccccc3c(=O)n2CCCC(=O)N2CCCC2)cc1	CYP2C19 inh 54.8
O=C(c1cc2ccccn2n1)N1CCN(Cc2ccccc2)CC1	CYP2C19 inh 95.8
CCNc1nnc(-c2ccncc2)s1	CYP2C19 inh 71.2 (no result: sEH inhibitor, sEH act)
COCCn1c(SCC(=O)Nc2ccc(NC(=O)c3ccco3)c(OC)c2)nc2ccccc2c1=O	none
O=C(Nc1cc2c(cc1Br)OCCO2)c1ccco1	none (no result: CYP2C19 inh, CYP2C9 activ, CYP2C19 act, CYP2C9 inhib)
O=C(Nc1ccc(N2CCN(Cc3ccccc3Cl)CC2)cc1)c1cccnc1	none
Nc1nnc(SCC(=O)NC23CC4CC(CC(C4)C2)C3)s1	none
O=C(C1CCCN(Cc2ccccc2C(F)(F)F)C1)N1CCCCC1 (stereo unspecified)	none
O=C(O)C1CC(=O)N(c2ccc(OCc3ccccc3)cc2)C1 (stereo unspecified)	none
CCOC(=O)c1sc(=S)n(Cc2ccccc2)c1N	CYP2C9 inhib 79
CCN(CC)C(=O)C1CC(=O)N(c2ccc(F)c(Cl)c2)C1 (stereo unspecified)	none
CCc1ccc2oc(-c3cc(N)ccc3O)nc2c1	none
COCc1nnc(NS(=O)(=O)c2ccc(Br)cc2)s1	CYP2C9 inhib 57
CC(=O)Nc1nnc(-c2ccc3c(c2)CCCC3)o1	none
c1ccc(-n2ncc3c(NCCN4CCOCC4)ncnc32)cc1	CYP2C9 inhib 52
COc1ccccc1CN(C)C(=O)C1COc2ccccc2O1 (stereo unspecified)	CYP2C19 inh 98
CC(C)C(=O)Nc1nnc(CSCc2ccccc2F)s1	CYP2C19 inh 70
Cc1ccc(C)c(S(=O)(=O)N2CCN(C(=O)Cn3c(C(F)(F)F)nc4ccccc43)CC2)c1	none
O=C(c1ccco1)N1CCN(C(=O)C(Cc2ccccc2)NS(=O)(=O)c2cccs2)CC1 (stereo unspecified)	none
CCCNS(=O)(=O)c1ccc(NC(=O)c2cccnc2)cc1	CYP2C9 inhib 97.6
Cc1ccc(C(=O)CN2CCC(NC(=O)C3CCCCC3)CC2)cc1	none
O=C1c2ccccc2C(=O)N1c1ccc(Cl)cn1	none
Cn1c(=O)c2c(nc(SCc3ccccn3)n2C)n(C)c1=O	none (no result: sEH inhibitor, sEH act)
CCCC(=O)N(c1ccc2oc(=O)sc2c1)S(=O)(=O)c1cccs1	CYP2C19 inh 99.2, CYP2C9 inhib 70.9
CCc1nc(SCC(=O)NCC2CCCO2)c2oc3ccccc3c2n1 (stereo unspecified)	CYP2C19 inh 77
CCOC(=O)CCSc1nc(C)cc(C(F)(F)F)c1C#N	CYP2C19 inh 60.9
Cc1nc(CS(=O)(=O)c2ccccc2)cc(N2CCOCC2)n1	none
COC(=O)c1cc(OC)c(OC)c(OC)c1N	CYP2C19 inh 64 (no result: sEH inhibitor, sEH act)
Cc1cccc2cc(CN(Cc3ccco3)C(=O)NC3CCCCC3)c(=O)[nH]c12	CYP2C19 inh 70, CYP2C9 inhib 74
Cc1cccc(SCc2noc(C(=O)NCC3CCCO3)c2C(=O)O)c1 (stereo unspecified)	none
O=C(Cn1nnc(-c2ccccc2F)n1)Nc1cccc2ncccc12	CYP2C19 inh 63
Cc1ccc(NC(=O)CSc2nc3ccccc3c(=O)n2CCCN2CCCCC2)cc1C	CYP2C9 inhib 63.1
CC1CCc2nn(CC(=O)NC3CCCC3)cc2C1 (stereo unspecified)	CYP2C19 inh 59.0
N#CC1=C(N)SC(N)=C(C#N)C1C1CC=CCC1 (stereo unspecified)	CYP2C19 inh 84
CCOC(=O)c1cnc(-n2nc(C)cc2C)nc1Nc1ccccc1OC	none
O=C(CSCc1c(Cl)cccc1Cl)Nc1ccccc1C(=O)N1CCOCC1	CYP2C9 inhib 92.0
Cc1ccc(S(=O)(=O)NC(=O)Nc2nnc(C3CC3)s2)cc1	none
O=C(Nc1cccn(Cc2ccccc2)c1=O)NC1CCCCC1	none
CCC(C)NC(=O)c1c(C)cc(=O)oc1C (stereo unspecified)	none
Cc1ccc(NC(=O)CC2SC3=NCCCN3C2=O)c(C)c1 (stereo unspecified)	none
CCOCCCN1CN(S(=O)(=O)c2ccc(Cl)cc2)c2nc3ccccc3nc21	CYP2C19 inh 54.5, CYP2C9 inhib 80.9
CCOC(=O)c1ccc(NC(=O)COc2ccc(S(=O)(=O)NC(C)C)cc2)cc1	none
CCOC(=O)c1ccc(NC(=O)N2CCN(c3ccccn3)CC2)cc1	none
CCOC(=O)C1=C(c2ccccc2)NC(=O)NC1c1ccc(N(C)C)cc1 (stereo unspecified)	CYP2C19 inh 79.5 (no result: sEH inhibitor, sEH act)
O=C(Nc1ccnc(-c2cccnc2)n1)c1ccccc1Cl	none
CC1CCN(S(=O)(=O)c2ccc3c(c2)c(=O)c(C(=O)N2CCCCC2)cn3C)CC1	none
CCOC(=O)c1sc2nc(CC(=O)OC)nc(N3CCN(c4ccc(OC)cc4)CC3)c2c1C	CYP2C19 inh 88.7, CYP2C9 inhib 95.6
O=C(CSc1nc(O)c(Cc2ccccc2)c(=O)[nH]1)Nc1ccccc1	none
